Measurements published in PubChem BioAssay (NCI).
Compounds without any hit were thinned out: in the full panel of roughly 79,000, 15% have a hit. Active and inactive are the calls of the source. Rule as the data show it: active = growth inhibition above about 70%; inactive = the rest.

Tests used:
[1] = NCI Yeast Anticancer Drug Screen. Data for the rad52 strain (AID 147);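 also: 0% = growth of vehicle-treated control cultures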; details: S. cerevisiae rad52 mutant growth inhibition, stronger effect = higher value
In short: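 Genetically altered yeast (DNA damage repair defect) treated with compound; inhibition calculated relative to vehicle.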

[2] = NCI Yeast Anticancer Drug Screen. Data for the wt1 strain (AID 149);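 also: 0% = growth of vehicle-treated wt1 cultures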; details: S. cerevisiae wt1 strain (SPY 50644) growth inhibition, stronger effect = higher value
In short: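 Growth inhibition read against vehicle controls after compound exposure of the wt1 yeast strain.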

[3] = NCI Yeast Anticancer Drug Screen. Data for the rad50EPP+ strain (AID 151);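 also: 0% = growth of vehicle-treated control cultures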; details: S. cerevisiae rad50 mutant strain, stronger effect = higher value
In short: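 Strain rad50EPP+; compound exposure; % growth inhibition vs vehicle.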

[4] = NCI Yeast Anticancer Drug Screen. Data for the mgt1 strain (AID 153); details: S. cerevisiae mgt1 mutant growth inhibition, stronger effect = higher value
In short: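 Read-out: yeast growth inhibition vs vehicle control. Strain mgt1, drawn from a panel altered in DNA damage repair or cell cycle control.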

[5] = NCI Yeast Anticancer Drug Screen. Data for the rad50 strain (AID 155);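 also: 0% = growth of vehicle-only cultures of the same strain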; details: S. cerevisiae rad50 strain growth inhibition, stronger effect = higher value
In short: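 Readout: growth inhibition relative to vehicle-treated cultures. Compound exposure was carried out in a genetically defined yeast strain deficient in DNA damage repair.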

[6] = NCI Yeast Anticancer Drug Screen. Data for the mec2-1 strain (AID 157); details: S. cerevisiae mec2-1 strain, stronger effect = higher value
In short: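 Cells of the genetically defined mec2-1 yeast strain are incubated with test compound. Inhibition of growth is calculated against vehicle-treated controls.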

[7] = NCI Yeast Anticancer Drug Screen. Data for the rad14 strain (AID 159);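 also: 0% = growth of vehicle-treated control cultures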; details: S. cerevisiae rad14 strain growth inhibition, stronger effect = higher value
In short: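 Growth inhibition vs vehicle controls; genetically altered yeast strain (DNA damage repair defect) treated with test compounds.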

[8] = NCI Yeast Anticancer Drug Screen. Data for the sgs1 mgt1 strain (AID 161);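 also: 0% = growth of cultures given vehicle only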; details: S. cerevisiae sgs1 mgt1 strain, stronger effect = higher value
In short: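 Read-out: growth inhibition vs vehicle controls. Cells: mutant yeast strain deficient in DNA damage repair.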

[9] = NCI Yeast Anticancer Drug Screen. Data for the CLN2oe strain (AID 163);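 also: 0% = growth of vehicle-only control cultures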; details: S. cerevisiae CLN2oe strain, stronger effect = higher value
In short: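 Strain altered in cell-cycle control, incubated with compound; growth compared to solvent-treated controls.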

[10] = NCI Yeast Anticancer Drug Screen. Data for the cln2 rad14 strain (AID 165);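 also: 0% = growth equal to vehicle treated cultures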; details: S. cerevisiae cln2 rad14 strain, stronger effect = higher value
In short: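 The screen exposed genetically defined yeast (cln2 rad14) to test compounds and scored growth inhibition relative to vehicle-treated controls.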

[11] = NCI Yeast Anticancer Drug Screen. Data for the bub3 strain (AID 167); details: S. cerevisiae bub3 mutant strain, stronger effect = higher value
In short: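 Readout: yeast growth inhibition, expressed relative to vehicle-only wells. The test organism is a mutant strain from a panel with lesions in DNA repair or checkpoint genes.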

[12] = NCI Yeast Anticancer Drug Screen. Data for the wt2 strain (AID 169);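 also: 0% = growth of vehicle-treated yeast cultures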; details: S. cerevisiae wt2 strain growth inhibition, stronger effect = higher value
In short: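 Steps: yeast strain treated with compound; growth recorded; inhibition calculated relative to cultures given vehicle alone.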

[13] = NCI Yeast Anticancer Drug Screen. Data for the mlh1 strain (AID 171);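 also: 0% = growth of vehicle-treated control cultures of the same strain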; details: S. cerevisiae mlh1 strain growth inhibition, stronger effect = higher value
In short: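 Yeast screen: mutant strain plus compound, growth scored against vehicle control wells.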

[14] = NCI Yeast Anticancer Drug Screen. Data for the sgs1 strain (AID 173);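 also: 0% = growth of vehicle-only control cultures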; details: S. cerevisiae sgs1 mutant, stronger effect = higher value
In short: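 Inhibition of yeast growth served as the measure. The mutant strain was treated with each compound, and growth was normalised to cultures receiving vehicle alone.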

[15] = NCI Yeast Anticancer Drug Screen. Data for the mlh1 rad18 strain (AID 175); details: S. cerevisiae mlh1 rad18 strain growth inhibition, stronger effect = higher value
In short: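 Compound-treated yeast growth, normalised to vehicle controls. Strain bears defined DNA repair mutations.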

[16] = NCI Yeast Anticancer Drug Screen. Data for the rad18 strain (AID 177); details: S. cerevisiae rad18 mutant growth inhibition, stronger effect = higher value
In short: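 Inhibition values reflect reduced yeast growth compared with vehicle-treated controls, using a strain engineered with a DNA damage repair defect.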

[17] = at 5.0 µM (retest, dose inferred, filed as 0.5)
[18] = at 50.0 µM (retest, dose inferred, filed as 5.0)

Measured: growth inhibition

O=C1c2ccccc2-c2n[nH]c3cccc1c23
active: [1]; at 33.0 µM 84% | [1]; at 100.0 µM 78% | [3]; at 11.0 µM 86% | [3]; at 33.0 µM 88% | [3]; at 100.0 µM 73% | [5]; [17] 100% | [5]; at 33.0 µM 79% | [5]; [18] 99% | [5]; at 100.0 µM 74% | [6]; [17] 100% | [6]; [18] 100% | [8]; [18] 86% | [8]; at 50.0 µM 78.1% | [10]; [18] 87% | [11]; [18] 89% | [15]; [17] 100% | [15]; [18] 100% | [15]; at 50.0 µM 81.1%
inactive: [1]; at 1.2 µM -28% | [1]; at 3.7 µM 10% | [1]; at 11.0 µM 69% | [2]; at 1.2 µM -21% | [2]; at 3.7 µM -28% | [2]; at 11.0 µM -12% | [2]; at 33.0 µM 10% | [2]; at 100.0 µM 11% | [3]; at 1.2 µM 7% | [3]; at 3.7 µM 69% | [4]; at 1.2 µM -40% | [4]; at 3.7 µM -32% | [4]; at 11.0 µM -10% | [4]; at 33.0 µM 27% | [4]; at 100.0 µM 32% | [5]; at 1.2 µM -21% | [5]; at 3.7 µM 29% | [5]; at 11.0 µM 67% | [5]; at 50.0 µM 69.2% | [6]; at 1.2 µM -67% | [6]; at 3.7 µM -38% | [6]; at 11.0 µM -5% | [6]; at 33.0 µM 26% | [6]; at 50.0 µM 54.3% | [6]; at 100.0 µM 46% | [7]; at 1.2 µM -18% | [7]; at 3.7 µM -24% | [7]; at 11.0 µM -6% | [7]; at 33.0 µM 23% | [7]; at 100.0 µM 28% | [8]; [17] -5% | [9]; at 1.2 µM -52% | [9]; at 3.7 µM -21% | [9]; at 11.0 µM -26% | [9]; at 33.0 µM -6% | [9]; at 100.0 µM 1% | [10]; [17] 44% | [10]; at 50.0 µM 38.9% | [11]; at 1.2 µM -1% | [11]; at 3.7 µM -15% | [11]; [17] 0% | [11]; at 11.0 µM 22% | [11]; at 33.0 µM 46% | [11]; at 50.0 µM 65.6% | [11]; at 100.0 µM 53% | [12]; at 1.2 µM -20% | [12]; at 3.7 µM -20% | [12]; at 11.0 µM 2% | [12]; at 33.0 µM 41% | [12]; at 100.0 µM 36% | [13]; at 1.2 µM -42% | [13]; at 3.7 µM -38% | [13]; at 11.0 µM 9% | [13]; at 33.0 µM 39% | [13]; at 100.0 µM 58% | [14]; at 1.2 µM -39% | [14]; at 3.7 µM -16% | [14]; at 11.0 µM 3% | [14]; at 33.0 µM 35% | [14]; at 100.0 µM 27% | [16]; at 1.2 µM -49% | [16]; at 3.7 µM -32% | [16]; at 11.0 µM -1% | [16]; at 33.0 µM 33% | [16]; at 100.0 µM 50%
